Giardia kill = Small Molecules that selectively kill Giardia lamblia: qHTS. 340,000 tested, 0.15% active. Giardia lamblia trophozoite viability. activity change, % at 7.66 µM, hits read low; in the data active = activity change below about -80%; inconclusive = between about -30% and that limit;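 note: parasites exposed to compound for two days anaerobically before the ATP read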
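Trophozoite viability was measured as ATP-dependent luminescence, read 15-30 min after reagent addition. Before that, parasites at 100 cells/well were exposed to compounds for 48 h, anaerobically, at 37 deg C.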
ELG1 DNA repair = qHTS screen for small molecules that inhibit ELG1-dependent DNA repair in human embryonic kidney (HEK293T) cells expressing luciferase-tagged ELG1; HEK293T ELG1-luciferase reporter, luminescence, 16 h; DNA damage induced by 5-fluorouridine; Potency, µM (series often up to 46.1 µM), inactives show top-dose activity change, negative = inhibition, most hits filed as inhibitors; 330,000 tested, 2.3% active; AID 504467, 2011; note: potency is the fitted concentration of half-maximal effect; nearly all actives have a fitted effect of over 55% in size
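Quantitative HTS, concentration-response format. 2,000 cells/well co-treated with 5-fluorouridine and compound, 16 hr in 5% CO2 at 37 °C; ONE-Glo luminescence read after 30 min.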
DT40 TDP1 no CPT = qHTS for Inhibitors of human tyrosyl-DNA phosphodiesterase 1 (TDP1): qHTS in cells in absence of CPT; DT40 Tdp1-/- hTDP1 cells, no CPT, ATP luminescence, 48 h; Potency, µM (top dose mostly 46.2 µM), inactives show at the top dose activity change, negative = growth inhibition, usual class: inhibitors; 420,000 tested, 15% active; AID 686978, 2013; note: potency is the fitted concentration of half-maximal effect; nearly all actives have a fitted effect of over 55% in size
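No-CPT arm: Tdp1-/-;hTDP1 DT40 cells (400/well) plus compounds, incubated ≥48 hr at 37 °C. Readout CellTiter-Glo luminescence.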
IL1B secr inh = qHTS for Inhibitors of Inflammasome Signaling: IL-1-beta AlphaLISA Primary Screen. 360,000 tested, 4.7% active. AID 743279, 2014. activity change, % at 57.5 µM. THP-1 LPS/ATP IL-1B secretion, AlphaLISA, 16 h; stronger effect = lower value; in the data active = activity change below about -50%; inconclusive = mostly about -30% to -49%
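Secreted IL-1B measured by AlphaLISA bead assay after 16 h compound exposure of THP-1 cells; compounds (final up to 57.5 uM) added 1 h before LPS (250 ng/mL) and ATP (1.25 mM) stimulation; lower signal means less secretion.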
TDP1 block = qHTS Assay for Inhibitors of Tyrosyl-DNA Phosphodiesterase (TDP1) | Tyrosyl-DNA phosphodiesterase 1 (Homo sapiens), Q9NUW8 | recombinant TDP1, AlphaScreen DNA substrate cleavage | Potency, µM (titrated, usually from 130 µM), for the others: at the highest dose activity change, negative = inhibition, actives largely listed as inhibitors | 350,000 tested, 0.28% active | AID 485290, 2010; note: potency is the fitted concentration of half-maximal effect; nearly all actives have a fitted effect of over 40% in size
Target sequence (Q9NUW8 whole entry, looked up): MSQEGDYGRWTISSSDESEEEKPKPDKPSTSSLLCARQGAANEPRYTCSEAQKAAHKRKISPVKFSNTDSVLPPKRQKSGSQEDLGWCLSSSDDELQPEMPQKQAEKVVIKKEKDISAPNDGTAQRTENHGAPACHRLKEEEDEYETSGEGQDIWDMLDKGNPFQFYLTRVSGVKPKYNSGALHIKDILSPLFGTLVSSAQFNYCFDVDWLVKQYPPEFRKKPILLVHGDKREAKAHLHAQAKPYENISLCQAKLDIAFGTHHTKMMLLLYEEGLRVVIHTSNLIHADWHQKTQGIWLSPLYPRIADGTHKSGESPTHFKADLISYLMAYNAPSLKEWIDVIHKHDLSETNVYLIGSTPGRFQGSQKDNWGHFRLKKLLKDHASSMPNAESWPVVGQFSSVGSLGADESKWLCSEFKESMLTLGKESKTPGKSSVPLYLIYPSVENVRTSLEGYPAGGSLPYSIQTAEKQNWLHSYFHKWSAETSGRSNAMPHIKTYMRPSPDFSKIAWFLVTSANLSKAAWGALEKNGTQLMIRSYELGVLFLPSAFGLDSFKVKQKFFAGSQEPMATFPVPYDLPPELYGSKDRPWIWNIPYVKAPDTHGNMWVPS
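E. coli-derived human Tdp1, 1 nM final. Cpd preinc 15 min RT; substrate 15 nM final, 5 min RT; AS bead mix 10 ug/ml final, 10 min RT. Signal loss = tyrosine-FITC cleavage. No-enzyme wells = max signal.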
DT40 TDP1 CPT = qHTS for Inhibitors of human tyrosyl-DNA phosphodiesterase 1 (TDP1): qHTS in cells in presence of CPT; chicken DT40 Tdp1-/-;hTDP1 cells + 20 nM CPT, ATP luminescence, 48 h; 420,000 tested, 12% active; Potency, µM (series often up to 46.2 µM), without a hit: top-dose activity change, negative = growth inhibition, usual class: inhibitors; note: potency is the fitted concentration of half-maximal effect; nearly all actives have a fitted effect of over 55% in size
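Cell growth measured by CellTiter-Glo luminescence after a minimum 48 h, 37 C compound exposure with 20 nM CPT in Tdp1-knockout DT40 cells stably expressing hTDP1, seeded 400/well; qHTS titration format.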
Starred values were filed as active, the others as inactive; i = inactive; u = inconclusive; x = not tested or not shown; [ ] = remark or other dose. A selection: hits, their analogues and other compounds. The true share with any hit is near 19%. Unless noted, calls come from the whole dose curve; as a rule, active = well fitted curve in the direction sought with a large enough effect; inconclusive = small, poorly fitted or top-dose-only effect, or another doubt; inactive = no such curve, though single readings can be large; an effect the other way counts as inactive or inconclusive. % is set by controls: 0 for no effect and ±100 for the full control effect.

SMILES | Giardia kill | ELG1 DNA repair | DT40 TDP1 no CPT | IL1B secr inh | TDP1 block | DT40 TDP1 CPT
COc1ccc(-c2nnn(CC(=O)Nc3ccc4c(c3)OCCO4)n2)cc1OC | u | 0% | 3% | -16 | 0% | -10%
O=C(Cn1c(=O)n(Cc2ccc(C(=O)NCc3ccccc3Cl)cc2)c(=O)c2ccccc21)Nc1ccc(F)c(Cl)c1 | x | x | -29% | x | -2% | -18%
COc1ccc(NC(=O)CSc2nnc(NC(=O)c3ccccc3C(=O)O)s2)cc1 | 7 | -4% | u | -10 | 2% | 26µM*
C[C@@]12C(=O)N(CCO)CC(=O)N1[C@H](/C=C/c1ccccc1)[C@@H]1C(=O)N(c3ccccc3)C(=O)[C@@H]12 | -16 | -9% | 0% | 0 | x | 3%
CN(C(=O)c1ccc(=O)n(Cc2ccc(Cl)cc2)c1)c1ccccc1 | 7 | -6% | -4% | -5 | 2% | 7%
Cc1ccc(C(=O)/C=C/c2cn(CC(O)CN3CCOCC3)c3ccccc23)cc1 (centres undefined) | 8 | -23% | u | -82* | 2% | u
CCOC(=O)c1cnc2ccc(OCC)cc2c1N1CCN(C)CC1 | -15 | 0% | u | u | 5% | u
CN(C)S(=O)(=O)c1cc(NC(=O)CSc2cccc[n+]2[O-])ccc1Cl | 14 | 6% | 4% | -6 | 1%[56.1 µM] | -17%
Cc1noc(COc2ccccc2OCC(N)=O)n1 | 1 | x | -21% | x | x | 1%
COc1cccc(C#CC2=CC(=O)C[C@H](c3ccc(F)cc3)C2)c1 | x | x | 8.2µM* | -93* | x | 13µM*
O=C(CSCC(=O)OCn1nnc2ccccc2c1=O)Nc1ccc(Cl)cc1 | 4 | 13% | u | 13 | 2% | 21µM*
O=C(NNC(=S)NC(=O)c1ccc(Br)cc1)c1cccc([N+](=O)[O-])c1 | 33 | u | 16µM* | 34 | x | 18µM*
Cc1cc(NC(=S)N(CCN2CCCCC2)Cc2ccco2)ccc1Cl | -8 | -3% | u | -97* | 6% | u
COc1ccc(Cl)cc1Nc1nc2ccc(C(=O)c3ccccc3)cc2n2cnnc12 | x | x | -18% | x | 3% | -12%
Cc1ccc(S(=O)(=O)CCC(=O)OCC(=O)NC(N)=O)cc1 | -14 | u | -11% | 0 | -5% | u
COc1cc(NC(=O)C2CCCN(S(=O)(=O)c3ccc4c(c3)oc(=O)n4C)C2)c(C(=O)O)cc1OC (centres undefined) | x | x | -3% | x | -1% | 1%
COC(=O)c1ccccc1NC(=O)Cn1nc(C(F)(F)F)c2c1CCCC2 | x | x | 7.3µM* | x | -4% | 23µM*
CC(C)(C)OC(=O)N1CCC(c2c(C(=O)NCCN3CCC(Cc4ccccc4)CC3)cnn2-c2cccc(Cl)c2)CC1 | x | x | 3.7µM* | x | 5% | 5.8µM*
CCCn1c(-c2ccc(F)cc2)nc2c(N3CCN(C)CC3)nc(C)nc21 | x | x | x | x | 13% | x
COc1ccc(-c2csc3nc(-c4ccc(C)cc4)oc(=O)c23)cc1OC | -15 | 9% | 10µM* | -1 | -12% | 9.2µM*
CCOc1ccc(S(=O)(=O)Nc2ccc3c(c2)CCCN3S(=O)(=O)c2ccc(C)cc2)cc1 | x | x | 18µM* | x | -4% | u
CCOC(=O)c1c(C)[nH]c(C(=O)OCC(=O)Nc2ccc(Cl)cn2)c1C | 46 | 4% | -2% | 33 | -3% | -1%
Cc1ccc(Cl)cc1N1CCN(C(=O)c2ccc(NC(=O)c3nsc4ccccc34)cc2)CC1 | x | x | 18µM* | x | 3% | u
COc1ccc(CNC(=O)[C@@H](NC(=O)C2CCN(C(=O)[C@@H](N)Cc3ccccc3)CC2)C(C)C)cc1 | -19 | 17% | -13% | -6 | x | -2%
OC(COc1cccc2ccccc12)CN1CCN(c2ccc(Cl)cc2)CC1 (centres undefined) | u | 11% | 23µM* | -14 | -6% | u
SMILES | Giardia kill | ELG1 DNA repair | DT40 TDP1 no CPT | IL1B secr inh | TDP1 block | DT40 TDP1 CPT
CN(C(=O)CSc1nnnn1-c1ccccc1)C1CCS(=O)(=O)C1 (centres undefined) | -13 | 11% | -1% | 10 | 10% | 1%
O=C(CSc1nnc(-c2ccccc2F)o1)NC(=O)Cc1ccccc1 | 8 | -2% | 27% | 14 | 1%[56.1 µM] | -15%
Cc1cccc(/C=C2\CCC(=C3SCCCS3)C2=O)c1 | u | u | 15µM* | -3 | 7% | u
COc1ccccc1N1CCN(C2CCN(C(=O)c3cccc(F)c3)CC2)CC1 | 43 | -5% | -4% | 3 | -8% | -13%
CCc1ccccc1NC(=O)CSc1nnc(-c2cc(OC)c(OC)c(OC)c2)o1 | x | x | -24% | x | 6% | -21%
CCc1nc2c(OCc3ccc(F)cc3)cccn2c1N(C)C(=O)COc1ccccc1 | x | x | u | 0 | x | 21µM*
Cc1cc(C(=O)OCC(=O)NC2CCS(=O)(=O)C2)c(C)n1-c1ccccc1 (centres undefined) | 20 | -23% | 12µM* | -13 | 9% | u
Cc1cccc(-n2nnc(C(=O)NC3CCCc4ccccc43)c2N)c1 (centres undefined) | 6 | u | 18µM* | -16 | 2% | u
O=C(COc1ccc2oc3c(c2c1)CCCC3)Nc1cccc(Br)c1 | x | x | 21µM* | x | x | u
O=C(CC1(O)C(=O)N(CCc2ccccc2)c2ccccc21)c1ccco1 (centres undefined) | -9 | 0% | 2.9µM* | 15 | 1% | 5.8µM*
CC(=O)c1ccc(S(=O)(=O)NCCc2csc(-c3cccnc3)n2)cc1 | 15 | -4% | -26% | 1 | 5% | -21%
Cc1cn2c(=O)c(S(=O)(=O)NCc3ccccc3Cl)c(C)nc2s1 | x | x | -19% | x | -5% | 5%
COc1ccc2[nH]c(=O)c(CN(CC3CCCO3)C(=O)Nc3ccc(F)cc3)cc2c1 (centres undefined) | -9 | 7.3µM* | 12µM* | 3 | 8% | 16µM*
